The full list was thinned out, with hits kept by preference.
DUX4 inh = DUX4-mediated transcription inhibition; AID 1224904; 37,000 compounds, 0.8% hits; activity change, negative = inhibition, % (concentration not given with the values); 293T-iDUX4 ZSCAN4-Gaussia luciferase reporter, 24 h; active compounds read low;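 active means mean inhibition of at least 10% in the main channel, exceeding the control channel by a set limit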;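 further: 0% = median of neutral control wells and -100% = median of positive control wells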
Numbers without * were called inactive; ! = not confirmed by another sample.

SMILES | DUX4 inh
C[C@H]1CN([C@@H](C)CO)C(=O)c2c(c3ccccc3n2C)-c2ccccc2CO[C@@H]1CN(C)Cc1cccc(C(=O)O)c1 | 3
OC[C@@H]1[C@H](c2ccc(-c3cccc(F)c3)cc2)[C@@H]2CN(CCC(F)(F)F)CCCCN12 | -6
COc1ccc2c3c(n(C)c2c1)[C@H](CO)N(CC1CC1)CC31CN(Cc2ccc(F)cc2)C1 | -3
O=C(c1ccc2c(c1)OCO2)N1CC[C@@H]2[C@H]1c1cc(-c3ccccc3)ccc1N[C@@H]2CO | 6
O=C(Nc1cccc(F)c1)N1CCCCN2[C@H](CO)[C@H](c3ccc(-c4ccncc4)cc3)[C@@H]2C1 | 1
O=C(C1CC1)N1CCCCN2[C@H](CO)[C@H](c3ccc(-c4cccc(F)c4)cc3)[C@@H]2C1 | -22*
COc1cccc(CN2CCCCN3[C@@H](CO)[C@@H](c4ccc(-c5ccccc5OC)cc4)[C@@H]3C2)c1 | 3
N#Cc1cccc(-c2ccc(C3[C@@H]4CN(C(=O)c5cccnc5)C[C@H]3N4)cc2)c1 (some centres not stated) | -4
COc1ccc2c3c(n(C)c2c1)[C@@H](CO)N(C(=O)c1cnccn1)CC31CN(C(=O)c2ccncc2)C1 | 12
COc1ccc2c3c([nH]c2c1)[C@H](CO)N(Cc1ccccc1F)CC31CN(S(C)(=O)=O)C1 | -45*
C[C@H]1CN([C@@H](C)CO)C(=O)c2ccccc2-c2ccccc2CO[C@@H]1CN(C)Cc1cccc(F)c1 | -3
O=C(C1CCOCC1)N1C[C@@H]2[C@H](c3ccccc31)[C@H](CO)N2C(=O)c1ccccc1 | -2
COCC(=O)Nc1ccc2c(c1)C(=O)N(C)[C@@H]1CC[C@@H](CC(=O)NCCc3ccccc3)O[C@@H]1CO2 | 2
CC(=O)N(CC(C)C)C[C@@H]1[C@H](c2ccc(C3=CCCC3)cc2)[C@H](CO)N1C(C)=O | 0
C[C@H](CO)N1C[C@H](C)[C@H](CN(C)S(C)(=O)=O)Oc2ncc(C#Cc3cccnc3)cc2C1=O | 4
COc1ccc2c3c(n(C)c2c1)[C@@H](CO)N(C(=O)c1ccccc1)CC31CN(C)C1 | 6
COc1ccc2c3c([nH]c2c1)[C@H](CO)N(Cc1cc(F)ccc1F)CC31CCN(C(=O)CN(C)C)CC1 | -9
C[C@H]1CN([C@@H](C)CO)C(=O)CCCn2nncc2CO[C@H]1CN(C)Cc1ccc(C(=O)O)cc1 | 1
COc1ccc(NC(=O)Nc2ccc3c(c2)[C@@H]2C[C@@H](CC(=O)N[C@@H](C)c4ccccc4)O[C@H](CO)[C@@H]2O3)cc1 | 4
O=C(Nc1cccc(F)c1)N1C[C@@H]2N[C@H](C1)C2c1ccc(-c2ccc(F)cc2)cc1 (some centres not stated) | 9
COc1cccc(C#Cc2ccc3c(c2)[C@H]2[C@H](CCN2C(=O)c2ccccc2F)[C@H](CO)N3)c1 | -28*
OC[C@H]1[C@H](c2ccc(C#Cc3ccccc3)cc2)[C@@H]2CN(Cc3cncnc3)CCCCN12 | 16
CCCNC(=O)N1CC2(C1)CN(Cc1ccc(F)cc1)[C@H](CO)c1[nH]c3cc(OC)ccc3c12 | -8
CO[C@@H](CN(C)C(=O)C1CCOCC1)[C@H](C)CN(C(=O)Nc1ccc(F)cc1)[C@H](C)CO | -3
CN(C)CC(=O)Nc1ccc2c(c1)[C@@H]1C[C@H](CC(=O)NCc3ccc(-c4ccccc4)cc3)O[C@H](CO)[C@@H]1O2 | -7
SMILES | DUX4 inh
N#Cc1cccc(-c2ccc(C3[C@@H]4CN(S(=O)(=O)c5ccccc5F)C[C@H]3N4)cc2)c1 (some centres not stated) | -54*!
COc1ccc2c3c([nH]c2c1)[C@@H](CO)N(C(=O)C1CC1)CC31CCN(C(=O)NC(C)C)CC1 | 15
O=C(C[C@@H]1C[C@H]2c3cc(NC(=O)CC4CC4)ccc3O[C@H]2[C@@H](CO)O1)NCc1cc(F)ccc1F | 7
O=C(NC1CCCCC1)N1CC2(C1)[C@H](c1ccccc1)[C@H](CO)N2CC1CCCC1 | -26*
COc1ccc2c3c([nH]c2c1)[C@@H](CO)N(C)CC31CN(C(=O)Nc2c(C)noc2C)C1 | 6
Cc1ccccc1S(=O)(=O)N1C[C@@H](O)COC[C@@H]2O[C@H](CC(=O)N3CCOCC3)CC[C@H]21 | 10
COc1ccc2c3c(n(C)c2c1)[C@H](CO)N(C(=O)Cc1ccccn1)CC31CCN(CC2CCOCC2)CC1 | 9
O=C(C[C@@H]1CC[C@@H](NC(=O)CC2CC2)[C@@H](CO)O1)NCc1ccc(-c2ccccc2)cc1 | 9
Cc1ccccc1-c1ccc(C2[C@@H]3CN(Cc4ccc5c(c4)OCO5)C[C@H]2N3)cc1 (some centres not stated) | -37*!
Cc1ccc(-c2ccc(C3[C@@H]4CN(Cc5ccccc5)C[C@H]3N4)cc2)cc1 (some centres not stated) | 6
O=C(Nc1ccccc1F)N1CCCCN2[C@@H](CO)[C@H](c3ccc(C#Cc4cccnc4)cc3)[C@@H]2C1 | 5
CN1c2ccc(-c3ccccc3F)cc2[C@@H]2[C@@H](CCN2C(=O)CN2CCOCC2)[C@@H]1CO | 17
C[C@H](CO)N1C[C@H](C)[C@@H](CN(C)C)OCc2ccccc2-c2c(n(C)c3ccccc23)C1=O | 3
O=C(C[C@H]1C[C@H]2c3cc(NC(=O)Cc4ccncc4)ccc3O[C@H]2[C@@H](CO)O1)NCCc1ccccc1 | -8
COc1ccc(S(=O)(=O)N2CC[C@@H]3[C@@H](CO)Nc4ccc(C#Cc5ccccc5OC)cc4[C@@H]32)cc1 | -3
OC[C@@H]1[C@H](c2ccc(-c3cccc(F)c3)cc2)[C@H]2CN(CCC(F)(F)F)CCCCN12 | -47*
COc1ccc2c3c(n(C)c2c1)[C@@H](CO)N(Cc1nccs1)CC31CN(C)C1 | 25
C/C=C/c1ccc(C2[C@H]3CNC[C@@H]2N3S(=O)(=O)c2ccccc2C)cc1 (some centres not stated) | 13
C[C@@H]1CN([C@@H](C)CO)C(=O)c2ccccc2-c2ccccc2CO[C@@H]1CN(C)Cc1ccc(Cl)c(Cl)c1 | -31*
COc1cc(CN2CC3(CCN(C(=O)Nc4cccc(F)c4)CC3)c3c(n(C)c4cc(OC)ccc34)[C@H]2CO)cc(OC)c1 | -37*
O=C(C[C@H]1CC[C@H](NC(=O)NC2CCCCC2)[C@H](CO)O1)NCc1ccccc1 | 3
COc1ccc2c3c(n(C)c2c1)[C@H](CO)N(C)CC31CN(C(=O)NC(C)C)C1 | 5
CCCC(=O)N1CCC2(CC1)CN(S(C)(=O)=O)[C@@H](CO)c1c2c2ccc(OC)cc2n1C | 10
CC(C)(O)C#Cc1cccc(-c2nc(C(=O)O)cc3c2[C@H](CCO)N(S(=O)C(C)(C)C)C3)c1 (some centres not stated) | 1
CN(C)C(=O)c1ccc(-c2ccc(C3[C@@H]4CN(Cc5ccc6c(c5)OCO6)C[C@H]3N4)cc2)cc1 (some centres not stated) | -30*!
CCCNC(=O)N1CCC2(CC1)CN(C(=O)CC)[C@H](CO)c1c2c2ccc(OC)cc2n1C | 21
O=C(c1ccccc1)N1CC[C@@H]2[C@H](CO)Nc3ccc(C#Cc4cccc(F)c4)cc3[C@@H]21 | -40*
C[C@H]1CN([C@@H](C)CO)C(=O)c2c(c3ccccc3n2C)-c2ccccc2CO[C@@H]1CN(C)Cc1cccc(O)c1 | -45*

Screening results from PubChem.
